In PubChem BioAssay (Tox21):
Records with an inconclusive call do not appear. The source made the active and inactive calls. Unless noted, calls follow the shape of the dose curve; as a rule, active = well fitted curve in the direction sought with a large enough effect in the repeat runs; inconclusive = weak or mixed curves; inactive = no such curve, though single readings can be large; an effect the other way counts as inactive or inconclusive.

Assays:
[1] = qHTS assay to identify small molecule antagonists of the retinoid acid receptor (RAR) signaling pathway - cell viability counter screen (AID 1159551); details: C3RL4 cells viability, ATP luminescence (CellTiter-Glo), 6 h; series mostly up to 92.4 µM; also: nearly all actives have a fitted effect of over 35% in size
Summary of the method: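 Cytotoxicity counter screen in C3RL4 cells: 6 h compound exposure with 1 uM retinol (final), viability from cellular ATP by luminescence.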

[2] = qHTS assay to identify small molecule antagonists of the retinoic acid receptor (RAR) signaling pathway (AID 1159552; also: nearly all actives have a fitted effect of over 50% in size); details: C3RL4 RARE luciferase reporter, retinol-stimulated, 6 h; series mostly up to 92.4 µM
Summary of the method: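 Retinol at 1 uM final stimulated RARE-luciferase expression in C3RL4 cells exposed to test compounds for 6 hr at 37 C. Reduced luminescence, read 30 min after detection reagent, indicated pathway antagonism.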

[3] = qHTS assay to identify small molecule agonists of the retinoic acid receptor (RAR) signaling pathway (AID 1159553); details: C3RL4 RARE luciferase reporter, agonist, 6 h; series mostly up to 73.3 µM; also: potency is read from the fitted curve at half-maximal effect
Summary of the method: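 Agonist activity was scored in C3RL4 cells bearing a retinoic acid response element luciferase construct. Cells were treated with compounds for 6 hr at 37 C, and luciferase signal was measured as luminescence.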

[4] = qHTS assay to identify small molecule antagonists of the estrogen related receptor (ERR) signaling pathway from Tox21 library - cell viability counter screen (AID 1224834); details: ERR reporter cells viability, CellTiter-Fluor, 17.5 h; series mostly up to 92.4 µM; also: nearly all actives have a fitted effect of over 30% in size
Summary of the method: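 Cytotoxicity of test substances is gauged in the same ERR cells used for the antagonist screen, after 17.5 h of compound treatment at 37 C, by CellTiter-Fluor fluorescence measured after 30 min.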

[5] = biological target: Luciferin 4-monooxygenase (Photinus pyralis) (UniProt P08659); assay: qHTS assay to identify small molecule inhibitors of firefly luciferase (AID 1224835); also: nearly all actives have a fitted effect of over 25% in size; details: purified P. pyralis luciferase, luminescence inhibition; series mostly up to 115 µM
Chain of Luciferin 4-monooxygenase (Photinus pyralis) (P08659 whole entry, looked up): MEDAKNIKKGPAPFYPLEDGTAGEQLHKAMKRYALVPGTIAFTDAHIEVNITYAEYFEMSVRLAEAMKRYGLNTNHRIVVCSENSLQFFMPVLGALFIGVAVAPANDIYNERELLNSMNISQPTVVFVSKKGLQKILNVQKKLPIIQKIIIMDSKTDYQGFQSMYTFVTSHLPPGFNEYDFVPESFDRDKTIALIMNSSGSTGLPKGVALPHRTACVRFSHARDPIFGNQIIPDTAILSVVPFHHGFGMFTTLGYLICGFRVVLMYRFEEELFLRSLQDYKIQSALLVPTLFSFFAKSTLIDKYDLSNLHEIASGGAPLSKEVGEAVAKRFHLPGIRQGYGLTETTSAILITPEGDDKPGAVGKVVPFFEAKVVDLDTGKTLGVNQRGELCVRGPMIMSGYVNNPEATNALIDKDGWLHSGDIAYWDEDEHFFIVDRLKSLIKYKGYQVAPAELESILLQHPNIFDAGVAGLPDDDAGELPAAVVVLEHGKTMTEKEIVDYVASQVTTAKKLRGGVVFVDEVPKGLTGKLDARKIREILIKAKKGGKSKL
Summary of the method: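 Quantitative HTS format; KM concentrations of both substrates. Purified P. pyralis FLuc activity quantified from luminescence images.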

[6] = qHTS assay to identify small molecule agonists of the constitutive androstane receptor (CAR) signaling pathway - cell viability counter screen (AID 1224836); details: HepG2-CYP2B6-hCAR viability, CellTiter-Fluor, 23 h, PK11195 added to every well; series mostly up to 92.4 µM; also: nearly all actives have a fitted effect of over 45% in size
Summary of the method: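 Cells were seeded and incubated 4 hrs. Compounds were added across 15 concentrations together with PK11195 at 0.75 uM final. Plates were incubated 23 hrs at 37 C. CellTiter-Fluor was added and fluorescence measured.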

[7] = qHTS assay to identify small molecule antagonists of the constitutive androstane receptor (CAR) signaling pathway - cell viability counter screen (AID 1224837); details: HepG2-CYP2B6-hCAR viability, CellTiter-Fluor, 23 h, co-treated with 50 nM CITCO; series mostly up to 92.4 µM; also: nearly all actives have a fitted effect of over 45% in size
Summary of the method: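 Multiplexed cytotoxicity read-out for the CAR antagonist screen: double-stable HepG2-CYP2B6-hCAR cells co-treated with 50 nM CITCO (final) and compound over 15 concentrations, incubated 23 hr, then assessed by CellTiter-Fluor fluorescence.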

[8] = qHTS assay to identify small molecule antagonists of the estrogen related receptor signaling pathway with the pleiotropic PPARgamma coactivator (PGC) from Tox21 10K library - cell viability counter screen (AID 1224840; active = well fitted cell-killing curve with a large enough effect in the repeat runs, not every such curve was filed as active; also: nearly all actives have a fitted effect of over 40% in size); details: PGC/ERR reporter cells viability, CellTiter-Fluor, 17.5 h; series mostly up to 92.4 µM
Summary of the method: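 Step one, plate 2,000 PGC/ERR cells per well; step two, incubate 6 h at 37 C/5% CO2; step three, pin-transfer compounds; step four, incubate 17.5 h; step five, add CellTiter-Fluor and read fluorescence after 30 min.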

[9] = qHTS assay to identify small molecule antagonists of the estrogen related receptor signaling pathway with the pleiotropic PPARgamma coactivator (PGC) from Tox21 10K library (AID 1224841; call rule not given here; also: actives are mostly falling curves and most rising ones were filed inactive; nearly all actives have a fitted effect of over 50% in size); details: PGC/ERR reporter cell line, ONE-Glo luciferase, 18 h; series mostly up to 92.4 µM
Summary of the method: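 Antagonism in this quantitative HTS is taken from loss of luciferase signal in PGC/ERR cells. Cells (2,000/well) are treated with compounds in DMSO after a 6 h settling period and read by One-Glo luminescence after 18 h.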

[10] = qHTS assay to identify small molecule agonists of H2AX (AID 1224845; active = well fitted activation curve with a large enough effect in the signal ratio in the repeat runs, not every such curve was filed as active; the % refers to the signal ratio); details: CHO-K1 phospho-H2AX Ser139 HTRF, 3 h; series mostly up to 154 µM
Summary of the method: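 Wild-type CHO-K1 cells plated overnight, then exposed 3 hr at 37C to compounds at 15 concentrations (0.76% DMSO). Lysed, then HTRF anti-pH2AX(S139)-cryptate/anti-H2AX-d2 detection after 24 hr at room temperature; emissions 665 and 620 nm.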

[11] = qHTS assay to identify small molecule agonists of the hypoxia (HIF-1) signaling pathway (AID 1224846; active = well fitted activation curve with a large enough effect in the signal ratio in the repeat runs, not every such curve was filed as active; the % refers to the signal ratio); details: HRE-bla ME-180 cells, beta-lactamase ratio, 17 h; series mostly up to 76.8 µM
Summary of the method: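 Steps: seed ME-180 HRE-bla cells (2,000/well, 0.5% dialyzed FBS); incubate 5 hrs at 37C; pin-transfer compounds or DMSO; incubate 17 hrs; add LiveBLAzer B/G substrate CCF4-AM; measure reporter activation by FRET.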

[12] = qHTS assay to identify small molecule agonists of H2AX - cell viability counter screen (AID 1224847; calls by dose curve; also: top concentration of the series differs between compounds; nearly all actives have a fitted effect of over 30% in size); details: CHO-K1 viability, CellTiter-Glo luminescence, 3 h; series mostly up to 154 µM
Summary of the method: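 Cytotoxicity counter screen in wild-type CHO-K1 cells: a 3 hr compound treatment at 37C across 15 concentrations, followed by CellTiter-Glo luminescence to gauge viable cells.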

[13] = qHTS assay to identify small molecule antagonists of the estrogen related receptor (ERR) signaling pathway from Tox21 library (AID 1224848); details: ERR reporter cell line, luciferase antagonist mode, 18 h; series mostly up to 92.4 µM; also: nearly all actives have a fitted effect of over 50% in size
Summary of the method: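 Screening used an ERR reporter line supplied by NTP, exposed for 18 h at 37 C to library compounds delivered in DMSO. Signal was luciferase luminescence developed with ONE-Glo at room temperature for 30 min.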

[14] = qHTS assay to identify small molecule agonists of the estrogen related receptor (ERR) signaling pathway from Tox21 library (AID 1224849; calls by dose curve; also: nearly all actives have a fitted effect of over 15% in size); details: ERR reporter cell line, ONE-Glo luciferase, 18 h; at 92.4 µM (top of the series) unless noted
Summary of the method: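 Agonist signal is luciferase luminescence from an ERR reporter cell line treated 18 h at 37 C with DMSO-dissolved compounds, read 30 min after ONE-Glo addition at room temperature.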

[15] = qHTS RealTime-Glo MT Cell Viability Assay in HepG2 cells - 24 hour (AID 1224867); details: RealTime-Glo luminescence; series mostly up to 76.8 µM; also: nearly all actives have a fitted effect of over 50% in size
Summary of the method: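 qHTS, HepG2, 600 cells/well, RealTime-Glo (NanoLuc + prosubstrate) added with cells; 5 h preincubation; DMSO compound addition; 37 C; luminescence at 0/8/16/24/32/40 h.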

[16] = qHTS assay to identify small molecule agonists of the estrogen related receptor signaling pathway with the pleiotropic PPARgamma coactivator (PGC) from Tox21 10K library (AID 1224842); details: PGC/ERR reporter cell line, luciferase ONE-Glo, 18 h; series mostly up to 92.4 µM; also: nearly all actives have a fitted effect of over 15% in size
Summary of the method: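 PGC/ERR reporter cells (NTP line) were seeded 2,000 per well, rested 6 h at 37 C/5% CO2, then pin-dosed with compounds in DMSO for 18 h at 37 C; luciferase read by One-Glo luminescence after 30 min at room temperature.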

[17] = qHTS assay to identify small molecule agonists of the hypoxia (HIF-1) signaling pathway - cell viability counter screen (AID 1224844; calls by dose curve; also: nearly all actives have a fitted effect of over 50% in size); details: HRE-bla ME-180 viability, CellTiter-Glo luminescence, 17 h; series mostly up to 76.8 µM
Summary of the method: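 Tox21 10K compounds were added to HRE-bla ME-180 cells (0.5% dialyzed FBS) and incubated 17 hrs at 37C; ATP-based CellTiter-Glo luminescence then reported cell viability in the same wells.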

[18] = biological target: Thyrotropin receptor (Homo sapiens) (UniProt P16473); assay: qHTS assay to identify small molecule agonists of the thyroid stimulating hormone receptor (TSHR) signaling pathway (AID 1224843; calls by dose curve; also: nearly all actives have a fitted effect of over 45% in size); details: TSHR-HEK293 cells, cAMP HTRF, agonist mode, 30 min; series mostly up to 92.4 µM
Chain of Thyrotropin receptor (Homo sapiens) (P16473 whole entry, looked up): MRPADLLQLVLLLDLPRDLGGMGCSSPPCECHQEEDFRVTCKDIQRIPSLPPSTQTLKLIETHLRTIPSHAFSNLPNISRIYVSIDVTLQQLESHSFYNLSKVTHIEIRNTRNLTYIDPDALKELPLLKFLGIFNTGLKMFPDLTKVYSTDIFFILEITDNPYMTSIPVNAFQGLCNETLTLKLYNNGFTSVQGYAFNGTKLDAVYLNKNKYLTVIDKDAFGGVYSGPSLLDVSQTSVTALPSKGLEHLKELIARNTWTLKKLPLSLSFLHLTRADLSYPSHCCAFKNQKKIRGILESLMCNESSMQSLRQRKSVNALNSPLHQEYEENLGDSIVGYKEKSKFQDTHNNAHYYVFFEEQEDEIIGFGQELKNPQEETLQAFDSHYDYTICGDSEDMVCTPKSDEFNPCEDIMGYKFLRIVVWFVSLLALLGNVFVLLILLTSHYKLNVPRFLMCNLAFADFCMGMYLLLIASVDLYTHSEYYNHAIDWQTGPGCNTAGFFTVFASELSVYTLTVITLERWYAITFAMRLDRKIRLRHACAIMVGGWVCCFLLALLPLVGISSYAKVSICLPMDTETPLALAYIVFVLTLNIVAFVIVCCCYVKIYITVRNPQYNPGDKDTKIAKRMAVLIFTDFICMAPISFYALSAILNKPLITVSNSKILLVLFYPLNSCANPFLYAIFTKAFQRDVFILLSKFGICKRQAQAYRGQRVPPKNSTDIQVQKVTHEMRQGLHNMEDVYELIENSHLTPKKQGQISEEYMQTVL
Summary of the method: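 Cell line HEK293 with TSHR; density 800/well. Exposure 30 min RT. Readout HTRF cAMP (cAMP-d2/anti-cAMP-cryptate), 1 h RT before reading.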

[19] = biological target: Nuclear receptor subfamily 1 group I member 3 (Homo sapiens) (UniProt Q14994); assay: qHTS assay to identify small molecule antagonists of the constitutive androstane receptor (CAR) signaling pathway (AID 1224838); details: HepG2-CYP2B6-hCAR luciferase, CITCO-stimulated, 24 h; series mostly up to 92.4 µM; also: nearly all actives have a fitted effect of over 40% in size
Chain of Nuclear receptor subfamily 1 group I member 3 (Homo sapiens) (Q14994 whole entry, looked up): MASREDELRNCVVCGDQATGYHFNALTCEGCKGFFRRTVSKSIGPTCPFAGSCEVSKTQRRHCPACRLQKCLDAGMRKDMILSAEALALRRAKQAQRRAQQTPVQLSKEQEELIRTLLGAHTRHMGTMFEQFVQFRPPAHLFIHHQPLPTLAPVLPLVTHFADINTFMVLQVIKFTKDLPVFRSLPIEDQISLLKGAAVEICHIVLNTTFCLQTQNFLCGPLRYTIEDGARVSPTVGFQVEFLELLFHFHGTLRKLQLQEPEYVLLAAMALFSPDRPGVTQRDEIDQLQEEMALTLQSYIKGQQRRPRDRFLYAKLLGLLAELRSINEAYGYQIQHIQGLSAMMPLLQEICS
Summary of the method: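 Compounds were titrated across 15 concentrations onto HepG2 cells double-stably expressing hCAR and a CYP2B6-2.2kb reporter, together with 50 nM CITCO (final). After 24 h at 37 C, luciferase activity was measured by luminescence.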

[20] = biological target: Nuclear receptor subfamily 1 group I member 3 (Homo sapiens) (UniProt Q14994); assay: qHTS assay to identify small molecule agonists of the constitutive androstane receptor (CAR) signaling pathway (AID 1224839); details: HepG2 hCAR CYP2B6-luciferase, agonist mode, 24 h; series mostly up to 92.4 µM;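 also: HepG2 cells stably carrying human CAR and a CYP2B6 luciferase reporter; nearly all actives have a fitted effect of over 15% in size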
Summary of the method: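 Cells were plated and incubated 4 hrs, then dosed with compounds at 15 concentrations. PK11195 was added to 0.75 uM final. After 24 hrs at 37 C, luciferase luminescence was measured.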
% is scaled to controls: 0 for no effect and ±100 for the full control effect.

CC(CC(=O)Cl)CC(C)(C)C (centres undefined)
inactive: outcome [1] | outcome [2] | Potency [3] | outcome [4] | Potency [5] | outcome [6] | outcome [7] | outcome [8] | Potency [9] | outcome [10] | outcome [11] | outcome [12] | outcome [13] | activity change, positive = activation [14] 5.62% | outcome [15]

CCO[Si](CC(C)C)(OCC)OCC
inactive: outcome [1] | outcome [2] | Potency [3] | outcome [4] | Potency [5] | outcome [6] | outcome [7] | outcome [8] | Potency [9] | Potency [16] | outcome [17] | outcome [10] | outcome [12] | activity change, positive = activation [14] -27.2% | outcome [15]

NC[C@H]1O[C@H](O[C@H]2[C@H](O)[C@@H](O[C@H]3O[C@H](CO)[C@@H](O)[C@H](N)[C@H]3O)[C@H](N)C[C@@H]2N)[C@H](N)[C@@H](O)[C@@H]1O
inactive: activity change, negative = cytotoxicity [1] -1.43% [at 19 µM] | activity, negative = inhibition [2] -0.0699% [at 19 µM] | Potency [3] | viability change, negative = cytotoxic [4] 2% [at 19 µM] | activity change, negative = inhibition [5] -4.17% [at 23.6 µM] | viability change, negative = cytotoxic [6] -10.3% [at 19 µM] | activity change, negative = cytotoxicity [7] -13.6% [at 19 µM] | viability change, negative = cytotoxic [8] 1.41% [at 19 µM] | activation [18] -7.89% [at 19 µM] | activity change, negative = cytotoxicity [17] 6.36% [at 15.8 µM] | activation (H2AX phosphorylation) [10] -4.26% [at 31.6 µM] | activation [11] -0.993% [at 15.8 µM] | activity change, negative = cytotoxicity [12] -0.161% [at 31.6 µM] | activity change, negative = cytotoxicity [15] 0.499% [at 15.8 µM]

O=C1CC2(CCCC2)CC(=O)N1CCNCC1COc2ccccc2O1 (centres undefined)
inactive: outcome [1] | outcome [2] | Potency [3] | outcome [4] | Potency [5] | outcome [6] | outcome [7] | outcome [8] | Potency [18] | outcome [17] | outcome [10] | outcome [12] | outcome [15]

C[Si](C)(C)O[Si](O)(O)O
inactive: outcome [1] | outcome [2] | Potency [3] | outcome [4] | Potency [5] | outcome [6] | outcome [7] | outcome [8] | Potency [9] | Potency [16] | outcome [17] | outcome [10] | outcome [11] | outcome [12] | outcome [13] | activity change, positive = activation [14] 4.29% | outcome [15]

C[C@@H]1CCC[C@H](C)N1CCCC(O)(c1ccccc1)c1ccccn1 (some centres undefined)
inactive: outcome [1] | outcome [2] | Potency [3] | outcome [4] | Potency [5] | outcome [6] | outcome [19] | Potency [20] | outcome [8] | Potency [18] | outcome [10] | outcome [11] | outcome [12] | outcome [15]

CCO/C=C1\N=C(c2ccccc2)OC1=O
inactive: outcome [1] | outcome [2] | Potency [3] | outcome [4] | Potency [5] | outcome [6] | outcome [7] | outcome [8] | Potency [18] | outcome [10] | outcome [11] | outcome [12] | outcome [15]

CC1(C)S[C@@H]2[C@H](NC(=O)Cc3ccccc3)C(=O)N2[C@H]1C(=O)O (tested in a mixture with another compound)
inactive: outcome [1] | outcome [2] | Potency [3] | outcome [4] | Potency [5] | outcome [6] | outcome [19] | outcome [8] | Potency [18] | outcome [17] | outcome [10] | outcome [12] | outcome [15]

C=CCON/C(CCC)=C1\C(=O)CC(C)(C)C(C(=O)OC)=C1O
inactive: outcome [1] | outcome [2] | Potency [3] | outcome [4] | Potency [5] | outcome [6] | outcome [19] | Potency [20] | outcome [8] | Potency [18] | outcome [17] | outcome [10] | outcome [15]

Cc1nnc(C(=O)NC(C)(C)c2nc(C(=O)NCc3ccc(F)cc3)c(O)c(=O)n2C)o1
inactive: outcome [1] | outcome [2] | outcome [4] | Potency [5] | outcome [6] | outcome [8] | Potency [9] | Potency [16] | Potency [18] | outcome [17] | outcome [10] | outcome [11] | outcome [12] | outcome [13] | activity change, positive = activation [14] 9.04% [at 42.5 µM] | outcome [15]
active: Potency [3] 33.5 µM

CC(=O)OC1CCC(C(C)(C)C)CC1 (centres undefined)
inactive: outcome [1] | outcome [2] | Potency [3] | outcome [4] | Potency [5] | outcome [6] | outcome [19] | Potency [20] | outcome [8] | Potency [18] | outcome [17] | outcome [10] | outcome [11] | outcome [12] | outcome [15]
